Screening data as filed in PubChem BioAssay.
Hits are enriched below; roughly 21% of the tested compounds scored in any of these assays.
D3 ag: qHTS of D3 Dopamine Receptor Agonist: qHTS; AID 652048, 2013; D3R DiscoveRx beta-arrestin cells, luminescence, 90 min; 0.58% of 410,000 active; D(3) dopamine receptor (Homo sapiens), P35462; max activation, %; in the data active means max activation above about 30%
Target sequence (P35462 whole entry, looked up): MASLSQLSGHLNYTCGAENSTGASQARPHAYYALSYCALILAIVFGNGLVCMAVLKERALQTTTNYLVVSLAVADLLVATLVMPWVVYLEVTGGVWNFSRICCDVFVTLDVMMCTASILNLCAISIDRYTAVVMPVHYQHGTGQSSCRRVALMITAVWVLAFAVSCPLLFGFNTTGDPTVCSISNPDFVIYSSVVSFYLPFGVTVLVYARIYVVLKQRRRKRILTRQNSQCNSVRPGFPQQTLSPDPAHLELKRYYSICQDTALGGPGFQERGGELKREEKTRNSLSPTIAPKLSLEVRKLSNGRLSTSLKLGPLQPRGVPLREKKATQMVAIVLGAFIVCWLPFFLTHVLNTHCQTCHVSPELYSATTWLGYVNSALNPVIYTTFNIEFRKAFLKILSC
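Cells at 1500/well, incubated overnight, then treated with pinned compounds (dopamine as control) for 90 min at 37 degrees C. DiscoveRx reagent added for 30 - 60 minutes at room temperature; luminescence read.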
DT40 TDP1 no CPT: qHTS for Inhibitors of human tyrosyl-DNA phosphodiesterase 1 (TDP1): qHTS in cells in absence of CPT. 15% of 420,000 active. AID 686978, 2013. DT40 Tdp1-/- hTDP1 cells, no CPT, ATP luminescence, 48 h. Potency, µM (highest dose often 46.2 µM), hits mostly inhibitors; further: nearly all actives have a fitted effect of over 55% in size
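Chicken DT40 Tdp1-/- cells stably complemented with human TDP1 were seeded at 400 cells/well with DMSO in place of 20 nM camptothecin. After compound pinning, cells grew at least 48 hr at 37 °C; viability read by CellTiter-Glo luminescence.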
DT40 TDP1 CPT: qHTS for Inhibitors of human tyrosyl-DNA phosphodiesterase 1 (TDP1): qHTS in cells in presence of CPT. chicken DT40 Tdp1-/-;hTDP1 cells + 20 nM CPT, ATP luminescence, 48 h. Potency, µM (highest dose often 46.2 µM), most hits filed as inhibitors. 12% of 420,000 active; further: nearly all actives have a fitted effect of over 55% in size
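Chicken DT40 Tdp1-/- cells stably complemented with human TDP1 were seeded at 400 cells/well in medium containing 20 nM camptothecin, exposed to pin-transferred compounds, and grown at 37 °C for at least 48 hr. Viability was read as ATP luminescence.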
IL-1B inflam inh: qHTS for Inhibitors of Inflammasome Signaling: IL-1-beta AlphaLISA Primary Screen | THP-1 LPS/ATP IL-1B secretion, AlphaLISA, 16 h; active compounds read low | activity change, % at 57.5 µM | 4.7% of 360,000 active; in the data active means activity change below about -50%; inconclusive means mostly about -30% to -49%
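Secreted IL-1B measured by AlphaLISA bead assay after 16 h compound exposure of THP-1 cells; compounds (final up to 57.5 uM) added 1 h before LPS (250 ng/mL) and ATP (1.25 mM) stimulation; lower signal means less secretion.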
D3 antag: qHTS of D3 Dopamine Receptor Antagonist: qHTS. D3R cells, DiscoveRx beta-arrestin luminescence, antagonist mode; active compounds read low. AID 652054, 2013. max response, negative = inhibition, %. D(3) dopamine receptor (Homo sapiens), P35462. 2.5% of 360,000 active; in the data active means max response below about -50%; inconclusive means no clear call, values can overlap the other calls
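Cells expressing the human receptor were seeded at 1500 cells/well, incubated overnight at 37 degrees C in 5% CO2, then exposed to library compounds with dopamine controls for 90 minutes at 37 degrees C before luminescent detection.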
ClpP mod: qHTS Assay for Activators of ClpP | ATP-dependent Clp protease proteolytic subunit (Bacillus subtilis (strain 168)), P80244 | purified B. subtilis ClpP, FRET peptide cleavage, 20 min | Potency, µM (highest dose often 57.5 µM) | 1.9% of 340,000 active | AID 651965, 2013; active means well fitted falling curve with a large enough effect; inconclusive means small, poorly fitted or top-dose-only effect; inactive means no such curve, though single readings can be large or run the other way; further: the source files actives as falling curves though it sought activators and does not explain the sign; nearly all actives have a fitted effect of over 65% in size
Target sequence (P80244 whole entry, looked up): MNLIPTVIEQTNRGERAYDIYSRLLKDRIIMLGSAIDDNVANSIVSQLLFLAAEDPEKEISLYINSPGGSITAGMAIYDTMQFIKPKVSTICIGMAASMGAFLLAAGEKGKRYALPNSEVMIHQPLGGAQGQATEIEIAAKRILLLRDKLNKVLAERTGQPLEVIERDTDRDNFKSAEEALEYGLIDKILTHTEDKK
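Purified B. subtilis ClpP, 10 microg/mL final in Tris/HCl pH8 with KCl, BSA, glycerol and Tween-20, cleaved an Abz/nitrotyrosine-quenched decapeptide. Fluorescence (ex 320, em 430) was read at 0 and 20 min at room temperature. Delta was normalized to 5.8 microM ADEP and DMSO/no-enzyme controls.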
Numbers stand for hits; 0 = inactive; ? = inconclusive; - = no result shown; ! = a repeat was not active. Unless noted, the call rests on the fitted dose curve; in most records, active means well fitted inhibition curve with a large enough effect; inconclusive means small, poorly fitted or top-dose-only effect; inactive means flat fitted curve, though single readings scatter.

SMILES	D3 ag	DT40 TDP1 no CPT	DT40 TDP1 CPT	IL-1B inflam inh	D3 antag	ClpP mod
COCCCN1CN(S(=O)(=O)c2cccs2)c2nc3ccccc3nc21	0	0	0	0	0	-
C=CCN(C(=O)Nc1ccc(Cl)cc1)C1CC(=O)N(c2ccc(OC)cc2)C1=O (stereo not drawn)	0	0	23.1µM	0	0	0
CCCCn1c(N)c(N(CC)C(=O)CN2C(=O)NC(C)(c3ccccc3)C2=O)c(=O)[nH]c1=O (stereo not drawn)	0	0	0	0	0	0
Cc1cc2c(cc1C)C(c1cccc([N+](=O)[O-])c1)CC(=O)N2 (stereo not drawn)	0	18.4µM	23.1µM	0	0	0
O=C(C1=C(O)C(=O)N(CCN2CCOCC2)C1c1ccccc1)c1cccs1 (stereo not drawn)	0	0	0	0	-52.4	0
CC(=O)Nc1nonc1-c1nnc(SCc2ccc(F)cc2Cl)n1C	0	15µM	?	-	-	0
CC(NC(=O)c1cn(C)c2ccc(S(=O)(=O)N3CCCC3)cc2c1=O)c1ccccc1 (stereo not drawn)	0	0	?	0	0	0
CCN(c1ccccc1)S(=O)(=O)c1ccc(C(=O)NC2CCN(Cc3ccccc3)CC2)cc1	0	7.3µM	8.2µM	?	?	0
COc1ccc(NC(=O)C2(C)Cc3c(-c4cccc(NC(C)=O)c4)ccnc3O2)cn1 (stereo not drawn)	0	1.5µM	0.73µM	0	0	0
c1cncc(-c2noc(-c3cccc4ccccc34)n2)c1	0	?	0	0	0	35.5µM
CNC(=S)N(CCc1c(C)[nH]c2ccccc12)Cc1cccnc1	0	?	0	0	?	-
CCOc1ccc(/C=C/C(=O)OC(C)C(=O)NC2CCCCC2C)cc1OC (stereo not drawn)	0	?	0	0	0	0
COc1cc(CCC(=O)OCC(=O)N(CC(C)C)C2CCS(=O)(=O)C2)cc(OC)c1OC (stereo not drawn)	0	0	0	0	0	0
CC1CCN(CC(=O)N2CCCc3c2c(=O)oc2ccc(OCc4ccccc4)cc32)CC1	0	13µM!	?	0	?	?
Cc1occc1-c1nnc(SCC(=O)Nc2nc(C(C)(C)C)cs2)o1	0	10µM	9.2µM	0	0	0
Cc1cnc(NC(=O)c2cccs2)s1	0	0	0	-99	0	-
COc1ccccc1N1C(=O)C(Cl)=C(Nc2ccccc2O)C1=O	0	?	?	0	0	-
O=c1cnc2cnc(Oc3ccccc3)nc2n1C1CC1	-	0	0	-	-	-
COc1ccc(CNc2cccc3[nH]c(C(F)(F)F)nc23)cc1OC	0	21µM	?	0	0	0
CCn1c(=O)c2cc(C(=O)Nc3cc(OC)c(OC)c(OC)c3)sc2c2ccccc21	0	6.5µM	9.2µM	-	-	0
O=c1/c(=C\c2ccc(O)cc2)sc2n1C(c1ccccc1)C(c1ccccc1)=NN=2 (stereo not drawn)	0	?	?	-65	-59	0
O=c1c(-c2ccc(F)cc2)nc2cnc(N3CCOCC3)nc2n1C[C@H]1CCCO1	-	0	0	-	-	-
CC(=O)c1cccc(NC(=O)c2c(N3CCCC3=O)c3cc(F)ccc3n2C)c1	0	-	-	-	-	?
CCOC(=O)N1CCC(NC(=O)c2cnn(-c3cccc(Cl)c3C)c2C2CCN(C(=O)OC(C)(C)C)CC2)CC1	0	0	0	-	-	0
CCn1cc(C(=O)OCC(=O)Nc2cc(Cl)ccc2C)c(=O)c2ccc(C)nc21	0	0	0	-	-	0
SMILES	D3 ag	DT40 TDP1 no CPT	DT40 TDP1 CPT	IL-1B inflam inh	D3 antag	ClpP mod
CN(C)C(=O)c1cn(-c2ccccc2)nc1-c1cccs1	0	0	0	0	0	0
CCOc1ncccc1C(=O)OCC(=O)NCc1cccs1	0	0	0	0	0	0
Cc1nnc(SCC(=O)Nc2nc(-c3ccc(F)cc3)cs2)[nH]c1=O	0	0	0	0	0	-
O=C(NCCC(=O)N(CCc1ccccc1)Cc1ccccc1)c1ccccc1Cl	0	23µM	?	0	0	0
CC1(C)Cc2c(c(-c3ccco3)nc3sc4c(NCC5CCCO5)ncnc4c23)CO1 (stereo not drawn)	0	21µM	18µM	0	0	16µM
Nc1nc(SCc2ccccc2Cl)c2ncn(C3OC(CO)C(O)C3O)c2n1 (stereo not drawn)	0	0	0	0	0	-
O=C(Cn1cnc2c(nnn2Cc2ccc(F)cc2)c1=O)Nc1ccccc1	0	0	0	0	0	-
O=C(COC(=O)CNC(=O)c1ccc(Cl)cc1)Nc1ccc(Cl)cn1	0	0	0	0	0	0
O=C(NC(c1ccc2c(c1)OCO2)c1ccccn1)C1CCN(CCOc2ccc(Cl)cc2Cl)CC1 (stereo not drawn)	0	?	?	?	-75	0
CC1=C(C(=O)Nc2cccc(C(F)(F)F)c2)C(c2ccccc2)n2ncnc2N1 (stereo not drawn)	0	0	0	-	-	0
CC1C(=O)CC2C3(C)CCC2(C(C)C(=O)O)C(=O)C13 (stereo not drawn)	0	0	0	-	-	-
O=C(c1cnc2sccn2c1=O)N1CCN(c2ccccc2Cl)CC1	0	?	0	0	0	-
O=C(Nc1ccc(N2CCCCC2)cc1)c1ccc(F)cc1F	0	0	0	0	0	0
CC(O)(c1ccc(F)c(F)c1)c1nc(-c2cc(F)cc(F)c2)cs1 (stereo not drawn)	0	16µM	?	0	0	0
COc1ccc(CCN2C(=O)c3cccnc3C2=O)cc1OC	0	0	0	0	0	0
CCCCN(CC)C(=O)C1CCCN(c2ncnc3onc(C)c23)C1 (stereo not drawn)	0	20.6µM	18.4µM	-	-	0
COc1ccccc1NC(=S)NNC(=O)c1nn(C)c(C)c1Br	0	?	?	0	0	0
CC1(C(=O)Nc2ccccc2Br)CCN1C(=O)Cc1ccc(Cl)cc1Cl (stereo not drawn)	0	16µM	23µM	0	0	0
CN(Cc1ccc(OC(F)F)cc1)C(=O)c1cccc(S(=O)(=O)N2CCN(c3ccccc3)CC2)c1	0	2.9µM	15µM	-62	0	0
COc1ccc(NC(=S)Nc2ccc3nsnc3c2)cc1	0	18µM	6.5µM	0	-61	0
Cc1ccc(SCC(=O)OCC(=O)N(C)CC(=O)Nc2ccccc2Cl)cc1C	0	0	0	0	0	0
COc1cc(OC)c(NC(=S)Nc2cc(Cl)cc(Cl)c2)cc1Cl	0	?	?	-91	0	0
COc1ccc(NC(=O)c2cc(CN3CCCC3)on2)cc1Cl	0	0	0	-	-	0
O=C1CCCC(=O)N1c1ccc(F)cc1	0	0	0	0	0	-
